This is an account of results in PubChem BioAssay AID504848 (National Center for Advancing Translational Sciences (NCATS), 2011).

In all, about 2,300 compounds went through this assay and about 1,400 (61%) were called active. Not shown: some 29% with an inconclusive outcome. So high a share suggests a set chosen from earlier hits. The list shows a part of the results. Unmarked numbers belong to inactive results. Calls follow the shape of the dose curve; as a rule, active = well fitted inhibition curve with a large enough effect; inconclusive = small, poorly fitted or top-dose-only effect, or effect the other way; inactive = no such curve, though single readings can be large or run the other way.
% is scaled to controls: 0 for no effect and ±100 for the full control effect; potency is read from the fitted curve at half-maximal effect.

The nature of this test: Confirmation screen for delayed death inhibitors of the malarial parasite plastid, 96 hour incubation. Also: nearly all actives have a fitted effect of over 60% in size. The conditions noted are these: P. falciparum luciferase growth in erythrocytes; series mostly up to 28.7 µM; activity change, negative = inhibition: at the top concentration. Summed up:
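Two-generation (96 h, 37 C) exposure of P. falciparum carrying an integrated firefly luciferase reporter in erythrocytes, 0.1% parasitemia and 2% hematocrit final, Albumax-supplemented RPMI. Luminescence decrease measures growth inhibition.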
As to `Cc1ccn2c(NC3CCCC3)c(-c3ccccn3)nc2c1`, the Potency was 3.16 µM (active). In the case of `COc1ccc(Cn2c(O)c(C=Nc3ccc(O)cc3)c3ccccc3c2=O)cc1`, the Potency is 7.94 µM (active). Regarding `COc1ccc(Cl)cc1NC(=O)C(=O)NCc1ccncc1`, the “activity change, negative = inhibition” value is -9.49%. In the case of `CCOCCCn1c(C)nc2c(c1=O)c1nc3ccccc3nc1n2CCC1=CCCCC1`, the Potency was 3.16 µM (active).

As for `CC1(C)CCSC(/C=C/c2ccccc2)=N1`, the Potency is 6.31 µM (active). Turning to `Cc1c(OC(C)C(=O)NCc2cccnc2)ccc2c3c(c(=O)oc12)CCCC3` (centres undefined), the Potency was 1.26 µM (active). The same measure, in the same setting: for `COc1ccc(N(CC(=O)NCCSCc2ccc(C)cc2)S(=O)(=O)c2ccccc2)cc1` the value was 12.6 µM (active); for `C=CCn1cccc(/C=C/C(=O)c2ccc(C(C)(C)C)cc2)c1=S`, 0.794 µM (active); for `CCc1nc(SCC(=O)Nc2ccccc2OC)c2c(C)c(C)sc2n1`, 12.6 µM (active).

Regarding `O=C(NC(=S)Nc1nc(-c2ccccc2)cs1)c1cccnc1`, the Potency was 12.6 µM (active). Same read-out and setting: under `COc1ccc(C(=O)/C=C/c2ccc(OC)c(O)c2)c(F)c1` stands 11.2 µM (active). On to `CCO[C@H]1OC(C(=O)N2CCN(Cc3ccccc3)CC2)=C[C@@H](c2ccc(C(F)(F)F)cc2)[C@@H]1CCCO`, for which the Potency is 3.16 µM (active).

`Cc1cc(C)c(C(=O)/C=C/c2cccc3ccccc23)c(=O)[nH]1`: the Potency was 6.31 µM (active). For the molecule `Clc1cccc(OCCCCCN2CCOCC2)c1`, the “activity change, negative = inhibition” value is -30%. Take `CCCn1cc(S(=O)(=O)c2ccc(Cl)cc2)c(=O)c2cc(OC)ccc21`: the Potency was 11.2 µM (active). On the same count and under the same terms, under `Cc1ccc(-c2cc(NC(=O)CCl)n(-c3ccccc3)n2)cc1` stands 3.98 µM (active); under `Cc1cc(Sc2nnc(/N=C/N(C)C)s2)c2ccccc2n1`, 7.08 µM (active); under `Cc1cccc(OCC(=O)NNc2c3ccccc3nc3ccccc23)c1`, 4.47 µM (active). Consider `COc1cccc2sc(Nc3nnc(-c4ccc(F)cc4)o3)nc12`, for which the Potency is 7.08 µM (active). Consider `Cc1cc(OCC(=O)N2CCCC2)cc(C)c1Cl`, for which the “activity change, negative = inhibition” value is -3.62%. Take `COc1cc(Cn2nnc3ccccc32)ccc1O`: the Potency is 11.2 µM (active). `CCCCNC(=O)c1onc(CSc2ccc(Cl)cc2)c1C(=O)O`: the “activity change, negative = inhibition” value is -5.24%. As to `O=C(CSc1nc2ccccc2c(=O)[nH]1)Nc1cccc([N+](=O)[O-])c1`, the Potency is 14.1 µM (active). With `O=[N+]([O-])c1ccc(C(O)C[n+]2ccccc2)cc1` (centres undefined), the Potency is 10 µM (active). As to `Cc1ccc(/C=C/c2ccc(N(C)C)cc2)[n+](C)c1`, the Potency was 0.501 µM (active). For `Cc1ccc(OCCn2cc(C(=S)N3CCCC3)c3ccccc32)cc1C`, the Potency was 14.1 µM (active). Consider `O=C(N[C@@H](Cc1ccccc1)C(=O)CCl)OCc1ccccc1`, for which the “activity change, negative = inhibition” value was -4.29%.

In the case of `COc1cc(CNC2CCCCCCC2)ccc1OCC(N)=O`, the Potency was 12.6 µM (active). For `COCCNC(=O)/C(C#N)=C/C=C/c1ccccc1[N+](=O)[O-]`, the Potency is 10 µM (active). Turning to `CN1C[C@@H]2C[C@H]1CN2c1cc2c(cc1F)c(=O)c(C(=O)O)cn2C1CC1`, the Potency is 2 µM (active). The same measure, in the same setting: for `O=C(C[C@H]1C(=O)N(Cc2ccccc2)C[C@@H]1Cc1ccccc1)Nc1ccccc1` the value was 11.2 µM (active); for `CCOc1ccc(C2C3=C(Nc4nc(N)[nH]c(=O)c42)c2ccccc2C3=O)cc1` (centres undefined), 10 µM (active); for `COc1cccc(/C=C2\SC(N3CCCC(C)C3)=NC2=O)c1OC` (centres undefined), 11.2 µM (active). Take `COc1ccc(NS(=O)(=O)c2cc(OCC(N)=O)c(C)cc2Cl)cc1`: the Potency was 5.01 µM (active). Regarding `O=S(=O)(c1cccs1)N1CCN(c2ccnc3cc(Cl)ccc23)CC1`, the Potency is 4.47 µM (active). The same measure, in the same setting: under `O=C(C[n+]1cc(Br)cc2ccccc21)c1ccccc1` stands 5.01 µM (active); under `CO[C@H]1[C@H](O[C@H]2O[C@@H](C)[C@@H](O[C@@H]3C[C@](C)(O)[C@H](O)[C@H](C)O3)[C@@H](N(C)C)[C@@H]2O)[C@@H](CC=O)C[C@@H](C)[C@@H](O[C@H]2CC[C@H](N(C)C)[C@H](C)O2)/C=C\C=C/C[C@@H](C)OC(=O)C[C@H]1O`, 2.51 µM (active).

For `COCCCNC(=O)c1cc2cc3cc(OC)ccc3nc2o1`, the Potency is 2.24 µM (active). Consider `O=C(c1ccsc1)N1CCCC(N2CCN(c3cccc(C(F)(F)F)c3)CC2)C1` (centres undefined), for which the Potency is 12.6 µM (active).

On to `Cc1oc(/C=N/NS(=O)(=O)c2ccccc2)cc1Br`, for which the “activity change, negative = inhibition” value is -5.08%. For the molecule `CN(CC(=O)Nc1ccc(Cl)cc1)C(=O)Cc1c(F)cccc1Cl`, the Potency was 10 µM (active). As for `CCC(=O)OC1C(N(C)C)CC(C)O[C@H]1O[C@H]1[C@H](C)[C@@H](O[C@H]2CC(OC)[C@@H](O)C(C)O2)[C@H](C)C(=O)O[C@@H](CC)[C@](C)(O)[C@@H](O)[C@H](C)C(=O)[C@@H](C)C[C@]1(C)O` (some centres undefined), the Potency was 10 µM (active). In the case of `COc1ccc(/C=N/NC(=O)c2cc(-c3ccccc3)nc3ccccc23)cc1O`, the “activity change, negative = inhibition” value was -16.7%. In the case of `Cc1ccccc1NC(=O)CCCn1nc(C)c2c(C)n(-c3ccccc3)nc2c1=O`, the Potency was 10 µM (active).

Consider `CN(c1ccccc1)S(=O)(=O)c1cc(C(=O)N2CCN(c3ncccn3)CC2)ccc1Cl`, for which the Potency was 8.91 µM (active). Take `OC1C2(Cc3ccccc3)CN3CCN(C2)CC1(Cc1ccccc1)C3` (centres undefined): the Potency is 2 µM (active). As for `CCOC(=O)c1c(-c2cccc(C)c2)csc1NC(=O)c1c(-c2ccccc2)noc1C`, the Potency is 8.91 µM (active). In the case of `N#C/C(=C\c1coc2ccccc2c1=O)C(N)=S`, the Potency was 11.2 µM (active).

On to `Fc1ccc(Nc2nc(N3CCOCC3)nc(N3CCOCC3)n2)cc1`, for which the Potency is 12.6 µM (active). For `COc1cc([N+](=O)[O-])c(OC)cc1SCc1n[nH]c(=S)n1-c1ccc(F)cc1`, the Potency is 15.8 µM (active). On to `Cc1ccc(C(=O)C(C(=O)/C=C/c2ccccc2)=C2SCCCS2)cc1`, for which the Potency is 7.94 µM (active). On to `CC1=Nc2cc(C(=O)N3CCCC3)ccc2Sc2ccc(C)cc21`, for which the Potency is 0.891 µM (active).

Regarding `CC(NC(=O)CCl)c1ccccc1Br` (centres undefined), the Potency was 0.794 µM (active). Take `COc1ccccc1CNC(=O)CCCn1nc(C)c2c(C)n(-c3ccccc3)nc2c1=O`: the Potency was 12.6 µM (active).

With `COc1ccccc1N1CC(O)=C(c2nc3ccccc3s2)C1=N`, the Potency was 11.2 µM (active). As to `CC(C)OCCCNc1ncnc2c1[nH]c1ccc(F)cc12`, the Potency was 4.47 µM (active). Turning to `COc1cccc(/C=C2\SC(=S)N(CCC(=O)N3CCCCC3CCO)C2=O)c1` (centres undefined), the Potency is 6.31 µM (active). As for `Cc1cccc(N/N=C(\C(N)=O)C2=NC(C)(C)Cc3ccccc32)c1`, the Potency is 3.98 µM (active). With `Nc1nonc1-n1nnc(C(=O)N/N=C/c2ccc(Cl)cc2)c1-c1ccc2c(c1)OCO2`, the Potency is 0.0316 µM (active).

Consider `CCOC(=O)CN1C(=O)/C(=C/c2c(F)cccc2Cl)Oc2ccccc21`, for which the Potency is 12.6 µM (active). As to `O=C1CN(c2nc(-c3cccnc3)nc3scc(-c4ccccc4)c23)CCN1`, the “activity change, negative = inhibition” value is 18.9%. As to `COc1ccc(N2CCc3c(C)nc4c(OC)cc(OC)cc4c32)c(OC)c1`, the Potency is 5.01 µM (active). As to `CCc1ccc(Nc2n[n+](-c3ccccc3)c(-c3cccc(Cl)c3Cl)s2)cc1`, the Potency is 2.82 µM (active). For the molecule `CCCC(=O)N1CCN(c2ccc(NC(=O)c3ccc([N+](=O)[O-])o3)cc2Cl)CC1`, the Potency is 8.91 µM (active). Regarding `Cc1onc(-c2c(Cl)cccc2Cl)c1C(=O)Nc1nc(C(C)(C)C)cs1`, the Potency is 6.31 µM (active). Turning to `COc1ccc2nc3oc(C(=O)NCc4cccs4)cc3cc2c1`, the Potency was 2.24 µM (active). On the same count and under the same terms, under `COc1cc(/C=C(/C(=O)c2cccs2)c2nc3ccccc3[nH]2)ccc1O` stands 3.98 µM (active); under `COc1cc(/C=C/C(=O)NC(=O)c2ccccc2O)ccc1OC(C)=O`, 8.91 µM (active); under `O=S(=O)(c1ccc(OCc2ccc(Br)cc2)cc1)N1CCOCC1`, 8.91 µM (active). Turning to `COc1cc(C2Oc3ccccc3C=C2[N+](=O)[O-])cc(OC)c1OC` (centres undefined), the Potency is 12.6 µM (active). As to `COC(=O)[C@@]12CCCN1[C@H](c1ccc(-c3cccc(Cl)c3)c(OC)c1)[C@H]1C(=O)N(C)C(=O)[C@H]12`, the Potency is 1.12 µM (active).

Take `Cc1c(C(c2ccc(Br)cc2)c2c(C)n(C)n(-c3ccccc3)c2=O)c(=O)n(-c2ccccc2)n1C`: the Potency was 11.2 µM (active). In the case of `CC#CC#Cc1cccc(=O)o1`, the Potency is 3.98 µM (active).

Consider `Cc1ccc(Nc2cc(C)c3ccc(O)cc3n2)cc1C`, for which the Potency was 0.126 µM (active). Regarding `Cc1cccc(NC(=O)[C@H](Cc2c[nH]c3ccccc23)NC(=O)[C@@H]2Cc3ccccc3CN2)c1`, the Potency was 10 µM (active). On the same count and under the same terms, for `CCOC(=O)c1c(S(=O)(=O)NCC(=O)N2CCN(c3ccccc3OC)CC2)c(C)n(C)c1C` the value was 12.6 µM (active). As for `Cc1ccc2c(c1)C1CC(C)(O2)N(c2cccc(C(=O)N3CCN(c4ccccn4)CC3)c2)C(=O)N1` (centres undefined), the Potency is 12.6 µM (active). Regarding `CCOc1ccc(CCNC(=O)CCCn2nc(C)c3c(C)n(-c4ccccc4)nc3c2=O)cc1`, the Potency was 11.2 µM (active). Regarding `COc1ccc(C)cc1NC(=O)C(Sc1nnc(Nc2cc(C)ccc2OC)s1)c1ccccc1` (centres undefined), the Potency was 14.1 µM (active). In the case of `Cc1ccc(CN2CCC(n3nccc3NC(=O)c3ccccc3C)CC2)o1`, the Potency was 12.6 µM (active). For `CC(C)NC(=O)c1onc(CSc2cccc(F)c2)c1C(=O)O`, the “activity change, negative = inhibition” value was -23.2%. With `O=C(CCN1C(=O)/C(=C/c2ccccc2)SC1=S)NCCc1ccc(O)cc1`, the “activity change, negative = inhibition” value is 14.2%.

For `CCOc1ccc(C(=O)Nc2ccc(N3CCN(C)CC3)cc2)cc1`, the Potency was 15.8 µM (active). For `COc1ccc(NC(=S)N2CCC(Cc3ccccc3)CC2)cc1OC`, the Potency is 12.6 µM (active). For the molecule `COc1ccccc1N1CCN(C2CCCN(Cc3ccc(Cl)cc3)C2)CC1` (centres undefined), the Potency is 2.51 µM (active). Still for that read-out and setting: under `Clc1ccc2nc(-c3ccccn3)c(Nc3ccc4c(c3)OCO4)n2c1` stands 10 µM (active).

Take `O=C(Nc1cccc(Br)c1)c1ccc2snnc2c1`: the “activity change, negative = inhibition” value was -6.94%. As for `CCn1c(/C=C/N(C(C)=O)c2ccccc2)[n+](CC)c2ccc(Cl)cc21`, the Potency was 1 µM (active). For `COc1ccc(N(C)S(=O)(=O)c2cccc(C(=O)NCc3ccc(C)cc3)c2)cc1`, the Potency is 14.1 µM (active).
